Measured values as given in the supplement of paper PMC7801607.

What was measured:
CHO = test: % viability of CHO cells (MTT); higher = less toxic; details: 48 h
Procedure, shortened: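 Viability was given as a percentage of untreated cells and measured colorimetrically by the tetrazolium (MTT) assay. Before this, CHO cells at 10^6 cells/well in 200 µL attached overnight, then received fresh medium containing compound at 2 or 20 µM for 48 h.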

HepG2-A16-CD81 = test: % inhibition of HepG2 viability (CellTiter-Glo); higher = more toxic; details: 5 µM
[1] = system: Plasmodium falciparum NF54 stage IV/V gametocytes; test: % inhibition of gametocyte viability (PrestoBlue); higher = more inhibition; details: 48 h
Procedure, shortened: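 Values are percent inhibition of gametocyte viability, normalised to vehicle and kill controls in a single run. Stage IV/V NF54 gametocytes (2% gametocytaemia, 5% haematocrit, 100 µL/well) were held with compound at 1 or 5 µM for 48 h at 37 °C, stationary and hypoxic. Viability was read as 612 nm fluorescence on 70 µL of supernatant after a 2 h incubation with 10 µL PrestoBlue.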

[2] = system: Plasmodium falciparum NF54 asexual blood stage; test: % inhibition of asexual blood stage proliferation (pLDH); higher = more inhibition; details: 72 h
Procedure, shortened: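 Using 96-well plates, the screen was run twice on separate occasions with Plasmodium falciparum NF54 ring-stage cultures at 1% haematocrit and 2% parasitaemia. Each culture was exposed to compound at 2 or 20 µM for 72 h at 37 °C under a gas mix of 4% CO2, 3% O2 and 93% N2. After incubation, the parasite lactate dehydrogenase assay was read colorimetrically at 620 nm. From this readout, percent inhibition of asexual proliferation was derived against control wells.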

[3] = system: Plasmodium falciparum NF54 stage IV/V gametocytes; test: % inhibition of gametocyte viability (ATP bioluminescence); higher = more inhibition; details: 24 h
Procedure, shortened: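 Viability of stage IV/V NF54 gametocytes is given as percent inhibition, normalised to control wells in a single run. Gametocytes enriched on density gradients were seeded at 30,000 per well in 96-well plates with compound at 1 or 5 µM and held at 37 °C for 24 h. ATP was then read with the Promega BacTiter Glo bioluminescence system.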

[4] = system: Plasmodium falciparum NF54 stage IV/V gametocytes; test: % inhibition of gametocyte viability (luciferase reporter); higher = more inhibition; details: 48 h
Procedure, shortened: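 Luminescence from 30 µL lysate combined with 30 µL Promega luciferin substrate was recorded on a GloMax-Multi+ reader using 10 s integration. The lysate came from stage IV/V NF54-Pfs16-GFP-Luc gametocytes (2% gametocytaemia, 2% haematocrit) held with compound at 1 or 5 µM for 48 h at 37 °C under stationary, hypoxic conditions. Percent inhibition was normalised against controls run once.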

[5] = system: Plasmodium berghei ANKA liver stage in HepG2-A16-CD81; test: % inhibition of liver stage parasite viability (luciferase); higher = more inhibition; details: 5 µM; 48 h
Experimental: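 Single-concentration screen of the MMV Pandemic Response Box. P. falciparum NF54 asexual blood stages: pLDH assay, 72 h at 37 °C, 2 and 20 µM, n=2. Stage IV/V gametocytes (NF54): luciferase reporter (NF54-Pfs16-GFP-Luc, 48 h), ATP bioluminescence (24 h) and PrestoBlue (48 h) at 1 and 5 µM, n=1. P. berghei liver stage (luciferase in HepG2-A16-CD81, 48 h post infection) at 5 µM, n=4. All normalised to DMSO and kill controls as % inhibition.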
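Throughout, for % inhibition of HepG2 viability (CellTiter-Glo): HepG2-A16-CD81 hepatoma cells plated as in the liver-stage assay but without sporozoites, with DMSO wells as negative and 25 µM puromycin as positive control.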

SMILES	% viability of CHO cells (CHO; 2 µM) [%]	% viability of CHO cells (CHO; 20 µM) [%]	% inhibition of HepG2 viability (HepG2-A16-CD81) [%]	% inhibition of gametocyte viability ([1]; 1 µM) [%]	% inhibition of gametocyte viability ([1]; 5 µM) [%]	% inhibition of asexual blood stage proliferation ([2]; 2 µM) [%]	% inhibition of asexual blood stage proliferation ([2]; 20 µM) [%]	% inhibition of gametocyte viability ([3]; 1 µM) [%]	% inhibition of gametocyte viability ([3]; 5 µM) [%]	% inhibition of gametocyte viability ([4]; 1 µM) [%]	% inhibition of gametocyte viability ([4]; 5 µM) [%]	% inhibition of liver stage parasite viability [5] [%]
O=C(NC(=O)N1CCCc2ccccc21)c1ccc(Cl)cc1Cl	95.4	99.1	-0.619	0.538	13.4	1.37	-6.87	< 0	< 0	< 0	< 0	36.8
CN(C/C=C/C#CC(C)(C)C)Cc1cccc2ccccc12	101	117	-4.35	< 0	< 0	-1.71	61.2	< 0	< 0	< 0	< 0	29.1
COc1cc(C2C3=C(CC(C)(C)CC3=O)Nc3ccccc3N2C(C)=O)ccc1OCc1ccccc1 (stereo unspecified)	174	58	3.3	< 0	13.3	-1.82	14.6	3.07	< 0	< 0	< 0	25.5
CC(C)c1ccc(COc2cccc(-c3cc(S(C)=O)c(C#N)c(=O)[nH]3)c2)cc1 (stereo unspecified)	91	106	3.83	< 0	28.5	18	56.2	51.9	82.8	< 0	< 0	32.5
CC(=O)Nc1cc(NS(=O)(=O)c2ccc(Cl)cc2)cc2c(Cl)n[nH]c12	108	81.2	2.74	21.4	50	20.6	75	6.24	3.03	< 0	< 0	11.8
CC(C)N(c1cc(-c2ccccc2)sc1C(=O)O)C(=O)[C@H]1CC[C@H](C)CC1	91.8	103	-2.07	18.3	14.3	28.8	44.9	4.36	< 0	4.34	< 0	20.5
CCCCCOc1ccc(/C=C2\Oc3c(ccc(O)c3O)C2=O)c(O)c1	123	127	3.16	< 0	< 0	2.75	90.6	< 0	< 0	< 0	< 0	15.2
O=c1cc(Nc2ccc3ccccc3c2)[nH]c(=O)[nH]1	85.2	85.2	4.08	< 0	4.14	1.56	3.03	< 0	< 0	< 0	1.22	39.9
C=C(C)n1c(=O)n(Cc2ccccc2C)c2ccccc21	110	56.8	3.81	4.81	0.864	16.6	48.2	< 0	< 0	< 0	< 0	19.1
Nc1cccc(-c2nc(N)nc(NC3Cc4ccccc4C3)n2)c1	96.5	75.1	12.8	< 0	< 0	-7.13	22.3	< 0	< 0	< 0	< 0	-38.1
CC(C)(C)NC(=O)N[C@H](C(=O)N1C[C@H]2[C@@H]([C@H]1C(=O)NC(CC1CCC1)C(=O)C(N)=O)C2(C)C)C(C)(C)C (stereo partly specified)	108	50.4	9.51	4.37	8.14	36.6	73.7	< 0	< 0	< 0	< 0	-15.2
CC(=O)N[C@H](C)C(=O)N[C@H](Cc1ccccc1)C(=O)O	91.7	87.7	8.11	< 0	-0.199	24.6	81.8	< 0	< 0	17.2	< 0	0.6
CC(C)(C)c1ccc(C(Cn2cccc(C(F)(F)F)c2=O)NC2Cc3ccccc3C2)cc1 (stereo unspecified)	106	94.3	-1.5	10	21.3	32.7	69.1	< 0	< 0	< 0	3.42	2.01
O=C(O)/C=C/C=C/c1cccc(Oc2cc(Cl)cc(Cl)c2)c1	97.3	110	-6	< 0	< 0	30.7	41.4	3.95	2.02	9.35	0.936	28.9
Cc1[nH]c2ccccc2c1CCNCc1ccc(/C=C/C(=O)NO)cc1	76.4	37.9	54.5	19.9	34.4	62.2	79.9	< 0	< 0	31.8	3.05	72.8
CC1CCc2c(N3CCC(O)CC3)c(F)cc3c(=O)c(C(=O)O)cn1c23 (stereo unspecified)	84.2	87.6	2.9	< 0	11.7	69.7	98.8	< 0	< 0	1.04	6.66	17.1
Nc1nc(F)nc2c1ncn2[C@H]1O[C@@H](CO)[C@H](O)[C@@H]1O	33.8	4.44	77.8	21.2	19.8	67.3	72.4	11.1	< 0	4.93	35.8	76
NC(=O)c1nccn([C@@H]2O[C@H](CO)[C@@H](O)[C@H]2O)c1=O	91.2	105	4.39	5.72	19.8	11.7	53.8	< 0	< 0	7.58	< 0	14.7
Cc1cc(C)n(O)c(=O)c1	108	109	-0.333	< 0	3.7	-9.1	4.56	< 0	3.75	< 0	< 0	15.5

SMILES	% viability of CHO cells (CHO; 2 µM) [%]	% viability of CHO cells (CHO; 20 µM) [%]	% inhibition of HepG2 viability (HepG2-A16-CD81) [%]	% inhibition of gametocyte viability ([1]; 1 µM) [%]	% inhibition of gametocyte viability ([1]; 5 µM) [%]	% inhibition of asexual blood stage proliferation ([2]; 2 µM) [%]	% inhibition of asexual blood stage proliferation ([2]; 20 µM) [%]	% inhibition of gametocyte viability ([3]; 1 µM) [%]	% inhibition of gametocyte viability ([3]; 5 µM) [%]	% inhibition of gametocyte viability ([4]; 1 µM) [%]	% inhibition of gametocyte viability ([4]; 5 µM) [%]	% inhibition of liver stage parasite viability [5] [%]
C=CCc1cc(Cc2cnc(N)nc2N)cc(OC)c1O	89.2	105	7.8	12.8	29.7	29.1	76.8	< 0	< 0	< 0	< 0	68.4
NC[C@H]1O[C@H](O[C@H]2[C@H](O)[C@@H](O[C@H]3O[C@H](CO)[C@@H](O)[C@H](N)[C@H]3O)[C@H](N)C[C@@H]2N)[C@H](N)C[C@@H]1O	111	8.4	-3.85	< 0	1.53	-2.54	18.7	< 0	< 0	< 0	6.32	36.3
COc1cc(Cc2cc(N)nc(N)n2)cc(OC)c1OC	107	103	4.91	< 0	< 0	43.4	50.8	< 0	< 0	< 0	< 0	81.6
O=C(CC1Sc2ncnn2C1=O)Nc1ccc(Br)cc1 (stereo unspecified)	100	102	-3.25	20.1	9.94	24.1	42.2	8.79	43.5	< 0	1.92	20.8
COc1ccc(NS(=O)(=O)c2ccc(Cl)s2)cn1	98	100	6.74	< 0	6.82	22.6	48.5	< 0	< 0	4.39	< 0	-1.42
CC#C[C@]1(O)CC[C@H]2[C@@H]3CCC4=CC(=O)CCC4=C3[C@@H](c3ccc(N(C)C)cc3)C[C@@]21C	89.5	130	0.01	< 0	< 0	15.1	53.8	< 0	< 0	2.32	< 0	15.2
Nc1nc(C(F)(F)F)cc2c1[nH]c(=O)n2Cc1ccccc1	89.2	102	8.47	2.55	20.9	2.26	35	< 0	< 0	18.1	< 0	-12.1
CC(C)n1cnc2c(NCc3ccccc3)nc(NCc3ccccc3)nc21	104	58.3	7.56	< 0	< 0	45.5	60.5	< 0	< 0	< 0	< 0	17.1
CCCNc1ccc(S(=O)(=O)Nc2cc(C)on2)cc1	93.3	116	-1.94	-0.214	6.51	1.93	-9.2	0.832	< 0	< 0	< 0	32.4
CC(C)Cn1c(=O)n(C)c(=O)c2c(-c3cncn3C)n(Cc3cccc4ccccc34)nc21	92.4	102	8.23	3.5	22.5	85.2	118	< 0	< 0	11.4	< 0	-8.38
Cc1ncc([N+](=O)[O-])n1CC(C)O (stereo unspecified)	92.2	87.1	7.14	7.95	28.2	42.5	65.1	4.81	< 0	8.84	10	13.9
OC(Cn1cncn1)(Cn1cncn1)c1ccc(F)cc1F	76.1	-3.55	-1.31	< 0	< 0	-1.25	-5.32	< 0	< 0	< 0	< 0	19.2
CCC(C)n1ncn(-c2ccc(N3CCN(c4ccc(OCC5COC(Cn6cncn6)(c6ccc(Cl)cc6Cl)O5)cc4)CC3)cc2)c1=O (stereo unspecified)	119	119	26.2	2.77	1.55	10.1	83.4	3.02	< 0	< 0	< 0	46.4
CCNC(=O)Nc1cc(-c2ccccc2)c(-c2cncc(C(=O)O)c2)cn1	109	94	-1.59	19.7	30.2	-11.2	-0.305	< 0	< 0	< 0	< 0	41.3
NCc1ccc(S(N)(=O)=O)cc1	83.8	129	6.22	7.26	15.6	24	96.5	< 0	< 0	< 0	< 0	19.8
Cc1c(OCC(F)(F)F)ccnc1CS(=O)c1nc2ccccc2[nH]1 (stereo unspecified)	87.1	96.9	1.82	14.1	15.8	71.5	95.5	< 0	< 0	< 0	< 0	-23.2
Cc1cc(O)c2c(c1)C(=O)c1c(I)c(O)c(I)c(O)c1C2=O	81.3	64.1	4.29	< 0	< 0	30.5	64.9	< 0	< 0	< 0	6.19	-49.9
N=c1n(CCN2CCCCC2)c2ccccc2n1CC(O)COc1ccc(Cl)cc1Cl (stereo unspecified)	82.7	-3.8	5.14	38.8	66	76.8	85.7	85.7	88.1	40.7	97	-0.075
Cc1ccc(Oc2ccccc2-c2csc(NC3=NCCCN3)n2)c(C)c1	104	112	13	< 0	< 0	11.5	88.7	< 0	< 0	< 0	< 0	57.6
